Usually inhibition stands for the drop in the measured response relative to a control, in per cent.

Structures are written as SMILES. The whole screen tested about 200,000 compounds, of which about 3,000 (1.5%) were called active. The sample holds actives, similar compounds and a random draw of the others, so the mix is not that of the screen. Unmarked numbers belong to inactive results.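 Rule for the calls: active = inhibition above about 50% when tested at 10 µM (limit read from the data); inactive = the rest.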

Chain of Luciferin 4-monooxygenase (Photinus pyralis) (P08659 whole entry, looked up): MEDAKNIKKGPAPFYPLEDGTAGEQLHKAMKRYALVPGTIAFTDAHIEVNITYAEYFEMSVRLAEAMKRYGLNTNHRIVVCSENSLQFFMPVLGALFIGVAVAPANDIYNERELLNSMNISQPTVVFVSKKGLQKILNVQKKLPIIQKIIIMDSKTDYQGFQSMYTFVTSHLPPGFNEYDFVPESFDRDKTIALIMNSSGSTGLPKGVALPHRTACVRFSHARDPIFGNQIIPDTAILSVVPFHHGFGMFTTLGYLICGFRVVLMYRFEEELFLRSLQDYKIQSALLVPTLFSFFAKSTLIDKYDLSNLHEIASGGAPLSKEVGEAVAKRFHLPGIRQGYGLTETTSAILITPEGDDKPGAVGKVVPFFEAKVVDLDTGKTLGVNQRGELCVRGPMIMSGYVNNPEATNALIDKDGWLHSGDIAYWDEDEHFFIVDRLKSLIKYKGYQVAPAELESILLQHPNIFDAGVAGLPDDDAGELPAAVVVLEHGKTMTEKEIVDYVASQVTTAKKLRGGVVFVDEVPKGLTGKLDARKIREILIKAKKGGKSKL

This experiment addresses Luciferin 4-monooxygenase (Photinus pyralis) (UniProt P08659). Nature of the experiment: inhibition of purified FLuc reporter enzyme – biochemical, luminescence, ATPLite, artefact control for luciferase-based inhibitor screens, primary screen (AID 1006). As to conditions: ATPLite firefly luciferase biochemical luminescence, 10 min; at 10 µM; stronger effect = higher value. (In general: Cellular ATP, detected with luciferase, serves as a proxy for viable cell number.)
`c1ccc2sc(NN=C3CCCC3)nc2c1`: the inhibition is 62.8% (active).

Regarding `Cc1ccccc1-n1c(C)cc(/C=C2\NC(=O)NC2=O)c1C`, the inhibition is 83.9% (active).

Take `O=C(C1CCCN1S(=O)(=O)c1ccc(Br)cc1)N1CCOCC1` (centres undefined): the inhibition is 0.6%.

As for `Cc1cccc(C)c1-n1c(C)cc(/C=C2\C(=O)NN(c3ccccc3)C2=O)c1C`, the inhibition was 13.6%.

As to `CCCOC(=O)Nc1ccccc1C(N)=O`, the inhibition is -2.5%.

For the molecule `CCC(C)c1ccc(NC(=S)NCc2ccccn2)cc1` (centres undefined), the inhibition is -3.2%.

With `O=C(CSc1nc(O)c(Cc2ccccc2)c(=O)[nH]1)Nc1nc2c(s1)CCCC2`, the inhibition is -3%.

Regarding `COc1ccc(-c2nc(SCC(=O)N3CCOCC3)n[nH]2)cc1`, the inhibition was 9.9%.

As for `Cc1ccc(C)c(N2C(=O)CS/C2=N\NC(=O)c2ccccc2Cl)c1`, the inhibition is -0.5%.

For `Cc1c(C(=O)Nc2ccccc2)sc2nc3n(c(=O)c12)CCCCC3`, the inhibition was -3.9%.

As to `COc1cc(C(=O)Nc2nccs2)cc(OC)c1OC`, the inhibition is -0.7%.

For the molecule `COc1ccc(C(=O)NCc2cn3ccccc3n2)cc1`, the inhibition is -1.1%.

Consider `N/C(=N\OC(=O)c1ccc2c(c1)OCO2)c1ccc(Br)cc1`, for which the inhibition was 60.6% (active).

Consider `O=C(N/N=C/c1ccc(OCC2COCCO2)cc1)c1ccc(Br)cc1` (centres undefined), for which the inhibition is 2.2%.

On to `COc1cc(CNC2CCCCC2)c(Br)cc1OC1CCCC1`, for which the inhibition is -3.7%.

As to `CCOC(=O)c1ccc(NC(=O)C2CC(=O)Nc3nc4ccccc4n32)cc1` (centres undefined), the inhibition was 0.7%.

For the molecule `CC(C)c1cc(NCc2ccccn2)n2c(nc3ccccc32)c1C#N`, the inhibition was -5.4%.

For the molecule `Cc1ccc(CNC(=O)CC2Sc3ccccc3NC2=O)cc1` (centres undefined), the inhibition was -6.5%.

Take `COc1cccc(C(=O)Nc2ccc(NC(=O)c3ccco3)cn2)c1`: the inhibition was 6.5%.

In the case of `C=CCn1c(C)cc(C2=NNC(=NCC)SC2)c1C`, the inhibition was 96.5% (active).

Take `O=C(CC1CCCCC1)NCc1ccc(F)cc1`: the inhibition is -3.7%.

Regarding `COc1ccc(OC)c(N=Cc2c(O)[nH]c3ccccc23)c1`, the inhibition was 0.1%.

`CCOc1ccc(N=Cc2c(O)n(-c3cccc(C)n3)c(=O)c3ccccc23)cc1`: the inhibition is -1%.

`O=C(Nc1ccc(-c2ccc3nncn3n2)cc1)C1CCCCC1`: the inhibition is 26.9%.

`CN(CCN1CCOCC1)Cc1nc(-c2ccc3c(c2)OCO3)no1`: the inhibition is -5.1%.

For `CN1CCCC(OC(=O)COc2ccc(Br)cc2)C1` (centres undefined), the inhibition is -7.7%.

For `COc1ccc2oc(-c3cccc(NC(=O)CSc4ccc(Cl)cc4)c3)nc2c1`, the inhibition is 3%.

Regarding `Cc1cccc(NC(=O)Nc2ccc3c(c2)OCO3)n1`, the inhibition is 55% (active).

Turning to `C(=N\Nc1ccc2ccccc2n1)/c1ccc2c(c1)OCO2`, the inhibition was 87.4% (active).

The values are drawn from PubChem BioAssay AID1006 (Sanford-Burnham Center for Chemical Genomics, 2008).
